This note sets out measurements from PubChem BioAssay (Tox21).

A number with no mark means an inactive call. Results filed as inconclusive are left out. Calls of active or inactive are those of the source. Unless noted, calls come from the whole dose curve; as a rule, active = well fitted curve in the direction sought with a large enough effect in the repeat runs; inconclusive = weak or mixed curves; inactive = no such curve, though single readings can be large; an effect the other way counts as inactive or inconclusive.

A short description of test [1]: qHTS assay for small molecules that induce genotoxicity in human embryonic kidney cells expressing luciferase-tagged ATAD5 (AID 651632). Note: nearly all actives have a fitted effect of over 15% in size. Note: potency is the fitted concentration of half-maximal effect. The method, boiled down:
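Cells were seeded at 2,000 per well, dosed with compound, and incubated 16 hr at 37C in 5% CO2. Luciferase activity was then quantified after a 30 min room-temperature incubation with Amplite.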
(Quantitative high-throughput screening tests each substance at several concentrations.)

A short description of test [2]: qHTS assay for small molecule agonists of the p53 signaling pathway - cell viability (AID 651633; calls by dose curve; note: nearly all actives have a fitted effect of over 30% in size; note: potency is the fitted concentration of half-maximal effect). The method, boiled down: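 p53RE-bla cells were treated with compound for 16 hours at 37 C. Cytotoxicity was then measured as CellTiter-Glo luminescence after 30 min at room temperature.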
A short description of test [3]: qHTS assay for small molecules that induce genotoxicity in human embryonic kidney cells expressing luciferase-tagged ATAD5 - cell viability (AID 651634; calls by dose curve; note: nearly all actives have a fitted effect of over 25% in size). The method, boiled down:
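Cells (HEK293T, luciferase-tagged ATAD5) are seeded at 2,000 per well, dosed with compound or DMSO vehicle, and incubated 15.5 hr at 37C and 5% CO2. CellTiter-Fluor is added for 30 min before fluorescence is measured.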

Test [4] is described as follows: qHTS assay for small molecule disruptors of the mitochondrial membrane potential - cell viability (AID 720634; calls by dose curve; note: nearly all actives have a fitted effect of over 20% in size; note: potency is the fitted concentration of half-maximal effect). The method, boiled down:
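Cytotoxicity was measured by ATP quantitation in HepG2 wells that had first been treated with compound for 1 hr and stained with m-MPI dye; CellTiter-Glo incubation was 30 min at room temperature.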

Test [5] can be described thus: qHTS assay for small molecule disruptors of the mitochondrial membrane potential (AID 720635). Note: potency is the fitted concentration of half-maximal effect. The method, boiled down:
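HepG2 cells exposed to compound 1 hr at 37C, then Mito-MPS dye 30 min. Ratio read of aggregate (540/590 nm) versus monomer (490/535 nm) fluorescence.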

Test [6] is described as follows: qHTS assay to test for compound auto fluorescence at 590 nm (red) in HepG2 cells (AID 720674). The method, boiled down: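 Fluorescence at 590 nm emission following 540 nm excitation was recorded from HepG2 wells one hour after compound transfer, with DMSO-only wells as vehicle and Rose Bengal sodium equivalency as the scale.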
Test [7] can be described thus: qHTS assay to test for compound auto fluorescence at 535 nm (green) in HepG2 cells (AID 720675).
Test [8] is described as follows: qHTS assay to test for compound auto fluorescence at 460 nm (blue) in HEK293 cells (AID 720678). The method, boiled down: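 Blue read-out at excitation 405 nm and emission 460 nm follows overnight compound exposure of HEK293 cells at 37C in 5% CO2. Activity is given as auto fluorescence equivalency to triamterene.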
A short description of test [9]: qHTS assay to test for compound auto fluorescence at 535 nm (green) in HEK293 cells (AID 720680).
A short description of test [10]: qHTS assay to test for compound auto fluorescence at 460 nm (blue) in HEK293 cell free culture (AID 720681). The method, boiled down:
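Compounds were added to cell-free DMEM with 10% FBS and fluorescence read directly. The blue channel used 405 nm excitation and 460 nm emission, with triamterene as the reference fluorophore.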

A short description of test [11]: qHTS assay to test for compound auto fluorescence at 535 nm (green) in HEK293 cell free culture (AID 720682). The method, boiled down: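 DMEM + 10% FBS, cell-free; cpd or DMSO pinned in; Ex485/Em535 read; output as fluorescein-equivalent signal.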
Test [12] is described as follows: qHTS assay to test for compound auto fluorescence at 590 nm (red) in HEK293 cell free culture (AID 720683). The method, boiled down:
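Cell-free wells of DMEM with 10% FBS received compound, and intrinsic fluorescence was read at excitation/emission 540/590 nm. Values expressed as equivalence to Rose Bengal sodium.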

Test [13] can be described thus: qHTS assay to test for compound auto fluorescence at 590 nm (red) in HepG2 cell free culture (AID 720684). The method, boiled down:
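Auto fluorescence equivalency versus Rose Bengal sodium, red channel Ex/Em 540/590 nm; compounds in cell-free MEM/10% FBS; DMSO vehicle control.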

Test [14] can be described thus: qHTS assay to test for compound auto fluorescence at 460 nm (blue) in HepG2 cell free culture (AID 720685). The method, boiled down: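 Cell-free plates of MEM plus 10% FBS received 23 nL compound or DMSO vehicle; blue-channel (405/460 nm) intensity scored against triamterene as reference fluorophore.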
The nature of test [15]: qHTS assay to test for compound auto fluorescence at 535 nm (green) in HepG2 cell free culture (AID 720686).
Test [16] in a line: qHTS assay to test for compound auto fluorescence at 460 nm (blue) in HepG2 cells (AID 720687). The method, boiled down:
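HepG2 cells in MEM with 10% FBS, attached overnight at 37 C, were exposed to compound or DMSO for 1 hr at 37 C, 5% CO2. Blue fluorescence was read at 405/460 nm, with triamterene as reference fluorophore.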

A short description of test [17]: qHTS assay to test for compound auto fluorescence at 590 nm (red) in HEK293 cells (AID 720679). The method, boiled down:
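Red channel, Ex/Em 540/590nm; signal expressed as equivalency to Rose Bengal sodium. HEK293, 2,000 cells/well, 10% dialyzed FBS; 23 nL compound pinned after 4-5 hr attachment; overnight 37C/5% CO2 before reading.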

In test [18] the target is Glucocorticoid receptor (Homo sapiens) (UniProt P04150). The test is described as follows: qHTS assay to identify small molecule agonists of the glucocorticoid receptor (GR) signaling pathway (AID 720691; active = well fitted activation curve with a large enough effect in the signal ratio in the repeat runs, not every such curve was filed as active; the % refers to the signal ratio). The method, boiled down: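 Steps: seed GR-bla HeLa cells, incubate 4 h at 37 C/5% CO2; pin-transfer DMSO-dissolved compounds; incubate 18 h at 37 C; add LiveBLAzer B/G FRET substrate; after 2 h at room temperature, measure fluorescence.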
Sequence of Glucocorticoid receptor (Homo sapiens) (P04150 whole entry, looked up): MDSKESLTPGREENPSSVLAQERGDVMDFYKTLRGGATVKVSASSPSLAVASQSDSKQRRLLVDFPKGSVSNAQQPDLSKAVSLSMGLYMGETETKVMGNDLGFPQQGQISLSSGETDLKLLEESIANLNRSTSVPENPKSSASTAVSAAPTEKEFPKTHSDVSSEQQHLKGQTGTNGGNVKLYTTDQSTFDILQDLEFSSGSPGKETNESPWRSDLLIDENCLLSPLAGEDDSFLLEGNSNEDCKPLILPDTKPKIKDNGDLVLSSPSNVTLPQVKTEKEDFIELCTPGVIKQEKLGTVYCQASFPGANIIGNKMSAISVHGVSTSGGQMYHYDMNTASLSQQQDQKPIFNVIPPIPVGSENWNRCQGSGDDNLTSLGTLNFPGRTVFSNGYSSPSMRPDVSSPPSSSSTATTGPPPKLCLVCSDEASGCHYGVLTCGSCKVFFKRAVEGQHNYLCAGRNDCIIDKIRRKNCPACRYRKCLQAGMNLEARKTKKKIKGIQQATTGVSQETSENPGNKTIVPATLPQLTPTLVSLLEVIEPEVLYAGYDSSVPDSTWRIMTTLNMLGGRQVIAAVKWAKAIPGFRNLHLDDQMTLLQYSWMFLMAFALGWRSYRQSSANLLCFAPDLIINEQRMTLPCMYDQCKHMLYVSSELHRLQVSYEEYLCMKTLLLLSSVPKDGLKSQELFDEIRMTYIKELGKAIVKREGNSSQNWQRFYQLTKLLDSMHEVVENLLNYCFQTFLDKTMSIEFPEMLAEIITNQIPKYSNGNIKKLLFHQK

Test [19] shares this target. The test is described as follows: qHTS assay to identify small molecule antagonists of the glucocorticoid receptor (GR) signaling pathway (AID 720692; active = well fitted inhibition curve with a large enough effect in the signal ratio in the repeat runs, not every such curve was filed as active; the % refers to the signal ratio). The method, boiled down:
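Antagonism was scored as loss of dexamethasone-driven (5 nM final) reporter signal in HeLa cells bearing a glucocorticoid response element–beta-lactamase construct, after 18 h compound exposure at 37 C and 2 h FRET substrate loading.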
% is set by controls: 0 for no effect and ±100 for the full control effect.

Turning to `Cc1ccc([N+](=O)[O-])c(N)c1`, the Potency result in test [1], in test [2], in [3], in test [4] and in [5] was “inactive” in each case. The result in test [6], in [7], in test [8], in test [9], in test [10] and in test [11] was inactive. Further, the compound was classed as inactive in test [12], in test [13], in test [14], in test [15] and in [16].
With `CC(C)S`, the Potency result in test [1], in test [2], in [3], in [4], in test [5] and in test [18] was “inactive” throughout. In [19], the Potency result was “inactive”. Besides, the compound was classed as inactive in test [7], in test [8], in [17], in test [9], in test [10] and in test [11]. The result in [13], in test [14], in [15] and in test [16] was inactive.
As for `COc1ccc2nc(NC(=O)Nc3ccccc3)sc2c1`, the Potency is 0.75 µM (active) in test [1], 6.68 µM (active) in [4] and 1.19 µM (active) in test [5]. The Potency entry in [2] and in test [3] was “inactive” throughout. Moreover, the outcome in test [6], in [7], in test [17], in test [9], in test [10] and in [11] was inactive. Also, the call in test [12], in test [13], in test [14], in test [15] and in [16] was inactive.
For `CC(=O)N(CC(O)CN(C(C)=O)c1c(I)c(C(=O)NCC(O)CO)c(I)c(C(=O)NCC(O)CO)c1I)c1c(I)c(C(=O)NCC(O)CO)c(I)c(C(=O)NCC(O)CO)c1I` (stereo unspecified), the Potency entry in test [1], in [2], in test [3], in test [4], in test [5] and in test [18] was “inactive” in each case. For the same compound, the Potency entry in test [19] is “inactive”. For the same compound, the fluorescence, relative to Rose Bengal in test [6] is 0.142% [at 18.6 µM]. For the same compound, the fluorescence, % of fluorescein control in test [7] was 0.0792% [at 18.6 µM]; in [15] it was 0.0651% [at 18.6 µM]. For the same compound, the fluorescence, % of triamterene in test [8] was 0.0832% [at 18.6 µM]. Besides, the fluorescence, % of fluorescein in test [9] was -0.0222% [at 18.6 µM]. In addition, the fluorescence, % of fluorescent control was 0.0333% [at 18.6 µM] in test [10], -0.132% [at 18.6 µM] in test [12], -0.0088% [at 18.6 µM] in test [14] and -0.0121% [at 18.6 µM] in [16]. The activity change in test [11] is -0.0739% [at 18.6 µM]. For the same compound, in [13], the fluorescence, % of Rose Bengal was 0.365% [at 18.6 µM].
As for `CCC1(C)NC(=O)NC1=O` (stereo unspecified), the Potency result in [1], in test [2], in [3] and in test [4] was “inactive” throughout. Also, the result in [6], in test [7], in test [17], in [9], in [10] and in test [11] was inactive. Moreover, the compound was classed as inactive in test [12], in [13], in [14] and in [15].
Turning to `O=C(O)[C@@H]1CSCN1`, the Potency entry in [1], in [2], in test [3], in [4], in test [5] and in [18] was “inactive” throughout. Moreover, the Potency entry in [19] was “inactive”. The compound was called inactive in test [6], in test [7], in test [8], in test [17], in test [10] and in [11]. Moreover, the outcome in test [13], in [14], in test [15] and in [16] was inactive.
As to `C=C(C)C(=O)OCCOP(=O)(O)O`, the Potency entry in [1], in [2], in [3], in [4], in test [5] and in test [18] was “inactive” throughout. Further, the Potency result in test [19] is “inactive”. The compound was classed as inactive in test [6], in test [7], in test [8], in [9], in test [10] and in test [11]. Further, the call in [12], in test [13], in test [14], in test [15] and in test [16] was inactive.
Regarding `Cc1nnc(SCC2=C(C(=O)O)N3C(=O)[C@@H](NC(=O)Cn4cnnn4)[C@H]3SC2)s1`, the Potency entry in test [1], in test [2], in [3], in [4] and in [5] was “inactive” throughout. In addition, the compound was called inactive in test [6], in test [7], in test [8], in [9], in [10] and in test [11]. The call in test [12], in test [13], in test [14], in test [15] and in [16] was inactive.
For `CCCCCCCCCCCCOCCOS(=O)(=O)O`, the Potency result in test [1], in test [3] and in test [4] was “inactive” in each case. For the same compound, in [2], the Potency was 61.1 µM (active). The compound was called inactive in test [6], in test [7], in [8], in test [17], in [9] and in test [10]. The result in [11], in [12], in [14], in test [15] and in test [16] was inactive.
Turning to `CCCCC(CC)COC(=O)COc1cc(Cl)c(Cl)cc1Cl` (stereo unspecified), the Potency result in test [1], in [2], in test [3], in test [4], in test [18] and in [19] was “inactive” each time. In addition, the outcome in test [6], in [7], in test [8], in test [17], in test [9] and in test [10] was inactive. Also, the compound was classed as inactive in [11], in test [12], in test [14], in [15] and in test [16].
On to `CC1CN(c2ccccc2)NC1=O` (stereo unspecified), for which the Potency result in [1], in [2], in [3], in test [4] and in test [18] was “inactive” throughout. Moreover, the compound was classed as inactive in test [7], in [8], in [17], in test [9], in test [10] and in [11]. Also, the compound was classed as inactive in [12], in [14] and in [15].
With `CCCN(CCC)C(=O)C(CCC(=O)O)NC(=O)c1ccccc1` (stereo unspecified), the Potency entry in [1], in test [2], in test [3], in test [4] and in test [18] was “inactive” throughout. In addition, the result in test [6], in test [7], in test [8], in [17], in test [9] and in test [10] was inactive. The result in test [11], in [12], in test [13], in [14] and in test [15] was inactive.
With `CC1=CC(=O)CC(C)(C)C1=O`, the Potency result in [1], in test [2], in test [3], in test [4], in test [18] and in test [19] was “inactive” each time. For the same compound, the result in test [6], in [7], in [17], in test [9], in [10] and in test [11] was inactive. Moreover, the compound was called inactive in [12], in test [13], in test [14], in [15] and in test [16].
As to `O=CCCc1ccccc1`, the Potency result in [1], in test [2], in test [3] and in [4] was “inactive” throughout. Also, the result in [6], in test [7], in [8], in test [9], in test [10] and in test [11] was inactive. For the same compound, the compound was classed as inactive in test [12], in [13], in [14], in test [15] and in test [16].
